Among the data in publication PMC10668032, “Altered binding affinity of SIX1-Q177R correlates with enhanced WNT5A and WNT pathway effector expression in Wilms tumor” are binding signal values, retold here.

Whole data set: some 33,000 sequences, median “e-score” near -0.053, cut for the highest 2% near 0.38. This is one part of a sample in which the highest values are shown more often than they occur.

The assay has as its target T1, SIX1 homeodomain (reference allele) (human, UniProt Q15475 108-198).
T1 sequence: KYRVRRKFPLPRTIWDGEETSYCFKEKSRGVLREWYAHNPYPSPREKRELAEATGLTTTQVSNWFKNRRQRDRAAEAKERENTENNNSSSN
In words: universal protein binding microarray; Universal all-10-mer PBM (8x60K, AMADID 030236), 300 nM GST-tagged protein, Alexa Fluor 488 anti-GST; buffer, salt, pH and temperature not stated (as in Berger); high values mean tight binding. As to conditions: protein: ivt; tags: N-terminal GST; dsDNA, one strand shown. The gist of the method: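 GST-tagged homeodomains were made by in vitro transcription/translation and quantified by anti-GST western blot against a recombinant GST standard curve. They were applied in duplicate at 300 nM final concentration to universal 'all 10-mer' protein binding microarrays (8×60K format). Binding was quantified as 8-mer E-scores with the Universal PBM Analysis Suite.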
Take ACCCCGTA: the binding signal was 0.209 ± 0.0622 E-score.

Consider CTGATCGC, for which the binding signal is 0.191 ± 0.0397 E-score.

In the case of ATCGGCAT, the binding signal was determined as 0.205 ± 0.0425 E-score.

Regarding GTATTACA, the binding signal came to 0.227 ± 0.0055 E-score.

Turning to CACCCCTC, the binding signal was 0.251 ± 0.0895 E-score.

As to ATCGCTCA, the binding signal worked out at 0.192 ± 0.00955 E-score.

For GCAGGAGA, the binding signal amounted to 0.153 ± 0.0104 E-score.

As to CGATCTAG, the binding signal stood at 0.1577 ± 0.00153 E-score.

With ACGGATGA, the binding signal amounted to 0.211 ± 0.0174 E-score.

Consider CGTCTCAC, for which the binding signal stood at 0.254 ± 0.0158 E-score.

As for CGTATGAA, the binding signal came out at 0.15 ± 0.0134 E-score.

In the case of AGACGGTA, the binding signal is 0.196 ± 0.0243 E-score.

Consider CATTAATA, for which the binding signal turned out to be 0.154 ± 0.0188 E-score.

Regarding AGGCCGAT, the binding signal is 0.153 ± 0.00796 E-score.

On to CGAGATCC, for which the binding signal is 0.325 ± 0.0133 E-score.

ATCACCTA: the binding signal is 0.232 ± 0.0325 E-score.

Take GATCCTGA: the binding signal is 0.301 ± 0.0202 E-score.

ATCACAGC: the binding signal turned out to be 0.2757 ± 0.00158 E-score.

In the case of CAATGATC, the binding signal is 0.31 ± 0.0312 E-score.

Consider ACACCTCC, for which the binding signal came to 0.347 ± 0.0177 E-score.

With CATCGGGA, the binding signal stood at 0.164 ± 0.0507 E-score.

As for CGTAACAC, the binding signal stood at 0.205 ± 0.0442 E-score.

Regarding AAGGTATC, the binding signal stood at 0.472 ± 0.0103 E-score.

Consider ATTGGATC, for which the binding signal amounted to 0.365 ± 0.0365 E-score.

With ACCCGGAT, the binding signal came out at 0.411 ± 0.0469 E-score.

Turning to CAGGTGTA, the binding signal was found to be 0.272 ± 0.00711 E-score.

Consider ATACATTC, for which the binding signal is 0.188 ± 0.0482 E-score.

Regarding ATTATGCG, the binding signal turned out to be 0.242 ± 0.0214 E-score.

Regarding AGTATACG, the binding signal is 0.26 ± 0.0621 E-score.

With GGATATCC, the binding signal is 0.4671 ± 0.00165 E-score.

With CAGATTAC, the binding signal came out at 0.187 ± 0.0577 E-score.

For GATATAGC, the binding signal is 0.368 ± 0.0388 E-score.

Regarding ATATGTAC, the binding signal amounted to 0.244 ± 0.0293 E-score.

For CGACACCG, the binding signal is 0.427 ± 0.0217 E-score.

GATACGAC: the binding signal came out at 0.382 ± 0.0127 E-score.

Consider AATATCGA, for which the binding signal amounted to 0.241 ± 0.0403 E-score.

As for ATGTGATA, the binding signal was 0.392 ± 0.0638 E-score.

Turning to CATATGAC, the binding signal was found to be 0.166 ± 0.0391 E-score.

For ACGGATCG, the binding signal came out at 0.354 ± 0.0265 E-score.

Regarding ATACATGG, the binding signal is 0.3102 ± 0.0018 E-score.

As for CGGGTGGA, the binding signal stood at 0.236 ± 0.0891 E-score.

On to ACCTTATA, for which the binding signal is 0.17 ± 0.0678 E-score.

ACAGATAT: the binding signal came out at 0.356 ± 0.0703 E-score.

As to GCAAGATA, the binding signal came to 0.17 ± 0.0455 E-score.

ACCTGAGA: the binding signal stood at 0.158 ± 0.0127 E-score.

Take CGGATGCC: the binding signal was found to be 0.214 ± 0.0396 E-score.

On to AGGGTATG, for which the binding signal was 0.28 ± 0.0175 E-score.

For GTGGGATA, the binding signal amounted to 0.348 ± 0.0178 E-score.

With ACACGGCT, the binding signal came to 0.2 ± 0.00761 E-score.

Turning to AGGCGTAT, the binding signal turned out to be 0.318 ± 0.00622 E-score.

CGAATACA: the binding signal was 0.151 ± 0.0627 E-score.

Consider GTGTGTGA, for which the binding signal stood at 0.174 ± 0.0383 E-score.

For the sequence CGGTATCA, the binding signal is 0.4855 ± 0.000332 E-score.

Turning to CGATACGA, the binding signal was 0.39752 ± 0.00029 E-score.

With CTATCATC, the binding signal stood at 0.34 ± 0.0172 E-score.

Turning to GCCGATCC, the binding signal is 0.352 ± 0.0357 E-score.

As to ACGGATTC, the binding signal stood at 0.187 ± 0.0297 E-score.

For the sequence AAAGATAC, the binding signal worked out at 0.365 ± 0.0561 E-score.

With CACACCGG, the binding signal came out at 0.224 ± 0.0376 E-score.

Consider ATATGGTA, for which the binding signal came to 0.256 ± 0.011 E-score.

As to CGCGGATC, the binding signal was 0.365 ± 0.0314 E-score.

In the case of ATCCTGGG, the binding signal was 0.235 ± 0.00999 E-score.

Regarding ATGATAGG, the binding signal amounted to 0.387 ± 0.0153 E-score.

Take AAGCGTAT: the binding signal worked out at 0.231 ± 0.0511 E-score.

Regarding GATACGGA, the binding signal is 0.455 ± 0.00852 E-score.

For GTATAGAC, the binding signal turned out to be 0.276 ± 0.00412 E-score.

Turning to ATATCCGC, the binding signal is 0.43 ± 0.0222 E-score.

For the sequence ATATAGAG, the binding signal is 0.202 ± 0.0348 E-score.

GCATATAC: the binding signal turned out to be 0.227 ± 0.0131 E-score.

On to AATCCGAG, for which the binding signal amounted to 0.237 ± 0.07 E-score.

Turning to GGATGATA, the binding signal was 0.443 ± 0.0105 E-score.

Regarding TATTGGCA, the binding signal was 0.223 ± 0.0277 E-score.

Turning to AGGTATCG, the binding signal is 0.4779 ± 0.00118 E-score.

Take ATGCAGTG: the binding signal was 0.153 ± 0.121 E-score.

For AGTGGTAT, the binding signal was 0.35 ± 0.0207 E-score.

AATATCTC: the binding signal turned out to be 0.274 ± 0.0766 E-score.

In the case of CAGATTGA, the binding signal is 0.219 ± 0.0123 E-score.

Turning to GATACGCC, the binding signal worked out at 0.4525 ± 0.00258 E-score.

On to TACAGGTA, for which the binding signal was 0.244 ± 0.0285 E-score.

In the case of ATACGGAA, the binding signal is 0.218 ± 0.0296 E-score.

As for ATCCCCGC, the binding signal turned out to be 0.326 ± 0.0778 E-score.

AGATCACG: the binding signal was found to be 0.306 ± 0.0143 E-score.

For the sequence ATCCCTCC, the binding signal amounted to 0.329 ± 0.0164 E-score.

As for CAATAATA, the binding signal stood at 0.223 ± 0.0513 E-score.

As to ATCATTCC, the binding signal was determined as 0.291 ± 0.0446 E-score.

Take GATCGCCC: the binding signal worked out at 0.379 ± 0.00824 E-score.

For the sequence ATATCAAG, the binding signal worked out at 0.423 ± 0.0464 E-score.
